{"source": "the supplement of paper PMC3342239", "note": "Where a name gives a salt, the structure may show the parent alone."}
{"system": "Saccharomyces cerevisiae", "assay": "fraction of cells in G1 phase (DNA content, flow cytometry); higher = more cells with unreplicated DNA (G1 delay)", "conditions": "temperature: 30 C; YPD; JTY2953 pdr5 snq2 (sensitized); drug added to: cultures diluted from stationary phase; 6-7 h", "method_in_brief": "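Yeast (S. cerevisiae) in YPD at 30°C was treated with library drugs, and cells were then fixed in ethanol, stained with SYTOX Green and counted by flow cytometry over 10,000 events. Sensitized JTY2953 diluted 1∶200 from an overnight culture got a final 20 µg/ml and was fixed 6–7 h later; other runs dosed dividing JTY2953 (fixed at 6 h) or BY4741 (fixed at 4.33 h). G1 fraction means the Dean-Jett-Fox G1 peak area relative to the G1 and G2/M areas together.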"}
{"smiles": "C[C@@H]1C(=O)O[C@H]2C[C@@]34[C@H]5C[C@@H](C(C)(C)C)[C@]36[C@@H](OC(=O)[C@@H]6O)O[C@@]4(C(=O)O5)[C@]21O", "note": "[Ginkgolide a] (48.9705 µM)", "fraction of cells in G1 phase": 0.512}
{"smiles": "Cc1cnc(NC(=O)C2=C(O)c3ccccc3S(=O)(=O)N2C)s1", "note": "[Meloxicam] (56.9143 µM)", "fraction of cells in G1 phase": 0.501}
{"smiles": "NCCCC(O)(P(=O)(O)O)P(=O)(O)O", "note": "[Alendronate] (80.6158 µM)", "fraction of cells in G1 phase": 0.456}
{"smiles": "CS(=O)(=O)CCNCc1ccc(-c2ccc3ncnc(Nc4ccc(OCc5cccc(F)c5)c(Cl)c4)c3c2)o1", "note": "[Lapatinib] (34.4192 µM)", "fraction of cells in G1 phase": 0.565}
{"smiles": "O=S(=O)(c1cccc2cnccc12)N1CCCNCC1", "note": "(54.8998 µM)", "fraction of cells in G1 phase": 0.529}
{"smiles": "CC[C@H](C)C(=O)O[C@H]1CCC=C2C=C[C@H](C)[C@H](CC[C@@H]3C[C@@H](O)CC(=O)O3)[C@H]21", "note": "[Mevastatin] (51.2132 µM)", "fraction of cells in G1 phase": 0.502}
{"smiles": "N[C@@H](Cc1ccc(O)c(O)c1)C(=O)O", "note": "[Levodopa] (101.424 µM)", "fraction of cells in G1 phase": 0.487}
{"smiles": "CCN1CCCC1CNC(=O)c1cc(S(=O)(=O)CC)c(N)cc1OC", "note": "(stereo not drawn) [Amisulpride] (54.1272 µM)", "fraction of cells in G1 phase": 0.471}
{"smiles": "Nc1c2c(nc3ccccc13)CCCC2O", "note": "(stereo not drawn) [Hydroxytacrine maleate] (93.3405 µM)", "fraction of cells in G1 phase": 0.513}
{"smiles": "CC(C)(C)[C@]1(O)CCN2C[C@H]3c4ccccc4CCc4cccc(c43)[C@@H]2C1", "note": "[Butaclamol (+)] (55.3201 µM)", "fraction of cells in G1 phase": 0.535}
{"smiles": "CCN1CCN(C(=O)N[C@@H](C(=O)N[C@@H]2C(=O)N3C(C(=O)O)=C(CSc4nnnn4C)CS[C@H]23)c2ccc(O)cc2)C(=O)C1=O", "note": "[Cefoperazone acid] (30.9752 µM)", "fraction of cells in G1 phase": 0.487}
{"smiles": "C[C@]12CC[C@@H]3c4ccc(O)cc4CC[C@H]3[C@@H]1CCC2=O", "note": "[Estrone] (73.9714 µM)", "fraction of cells in G1 phase": 0.508}
{"smiles": "C[C@H]1C[C@@H]2[C@H]([C@@H](O)C[C@@]3(C)[C@H]2CC[C@]3(O)C(=O)CO)[C@@]2(C)C=CC(=O)C=C12", "note": "[Methylprednisolone] (53.4072 µM)", "fraction of cells in G1 phase": 0.481}
{"smiles": "CC(C)C[C@H](NC(=O)[C@@H](Cc1c[nH]c2ccccc12)NC(=O)[C@H](Cc1ccc(O)cc1)NC(=O)[C@H](CO)NC(=O)[C@H](Cc1c[nH]c2ccccc12)NC(=O)[C@H](Cc1c[nH]cn1)NC(=O)[C@@H]1CCC(=O)N1)C(=O)N[C@@H](CCCNC(=N)N)C(=O)N1CCC[C@H]1C(=O)NCC(N)=O", "note": "[Triptorelin] (15.2499 µM)", "fraction of cells in G1 phase": 0.468}
{"smiles": "O=c1[nH]cnc2c1ncn2[C@H]1CC[C@@H](CO)O1", "note": "[Didanosine] (84.6625 µM)", "fraction of cells in G1 phase": 0.514}
{"smiles": "CC(=O)Nc1ccc(OCC(O)CNC(C)C)cc1", "note": "(stereo not drawn) [Practolol] (75.0911 µM)", "fraction of cells in G1 phase": 0.506}
{"smiles": "CCCCCOC(=O)Nc1nc(=O)n([C@@H]2O[C@H](C)[C@@H](O)[C@H]2O)cc1F", "note": "[Capecitabine] (55.6483 µM)", "fraction of cells in G1 phase": 0.442}
{"smiles": "COc1cc(-c2ccc(=O)[nH]n2)ccc1OC(F)F", "note": "[Zardaverine] (74.5651 µM)", "fraction of cells in G1 phase": 0.566}
{"smiles": "Cc1cc(C(C)(C)C)c(O)c(C)c1CC1=NCCN1", "note": "[Oxymetazoline HCl] (76.8101 µM)", "fraction of cells in G1 phase": 0.511}
{"smiles": "Clc1ccc2c(c1)C(N1CCNCC1)=Nc1ccccc1O2", "note": "[Amoxapine] (63.737 µM)", "fraction of cells in G1 phase": 0.581}
{"smiles": "COc1ccc(CCN(C)CCCC(C#N)(c2ccc(OC)c(OC)c2)C(C)C)cc1OC", "note": "(stereo not drawn) [Verapamil] (40.7249 µM)", "fraction of cells in G1 phase": 0.507}
{"smiles": "CN(C)c1nc(N(C)C)nc(N(C)C)n1", "note": "[Altretamine] (95.1095 µM)", "fraction of cells in G1 phase": 0.49}
{"smiles": "COc1ccc(Cl)cc1C(=O)NCCc1ccc(S(=O)(=O)NC(=O)NC2CCCCC2)cc1", "note": "[Glyburide] (40.4847 µM)", "fraction of cells in G1 phase": 0.531}
{"smiles": "CCCNCC(O)COc1ccccc1C(=O)CCc1ccccc1", "note": "(stereo not drawn) [Propafenone] (58.5652 µM)", "fraction of cells in G1 phase": 0.489}
{"smiles": "CN1C(C(=O)Nc2ccccn2)=C(O)c2sccc2S1(=O)=O", "note": "[Tenoxicam] (59.2806 µM)", "fraction of cells in G1 phase": 0.469}
{"smiles": "Cc1ccc(/C(=C\\CN2CCCC2)c2ccccn2)cc1", "note": "[Trans-triprolidine HCl] (71.8389 µM)", "fraction of cells in G1 phase": 0.521}
{"smiles": "CC(C)(O/N=C(\\C(=O)N[C@@H]1C(=O)N2C(C(=O)[O-])=C(C[n+]3ccccc3)CS[C@H]12)c1csc(N)n1)C(=O)O", "note": "[Ceftazidime] (36.5909 µM)", "fraction of cells in G1 phase": 0.486}
{"smiles": "CCOC(=O)[C@H](CCc1ccccc1)N[C@@H](C)C(=O)N1Cc2ccccc2C[C@H]1C(=O)O", "note": "[Quinapril HCl] (45.6071 µM)", "fraction of cells in G1 phase": 0.482}
{"smiles": "C=C(c1ccc(C(=O)O)cc1)c1cc2c(cc1C)C(C)(C)CCC2(C)C", "note": "[Bexarotene] (57.3905 µM)", "fraction of cells in G1 phase": 0.546}
{"smiles": "C[C@@H]1C[C@H]2[C@@H]3CCC4=CC(=O)C=C[C@]4(C)[C@@]3(F)[C@@H](O)C[C@]2(C)[C@@]1(O)C(=O)CO", "note": "[Dexamethasone] (50.9591 µM)", "fraction of cells in G1 phase": 0.504}
{"smiles": "N=c1ccn2c(n1)O[C@H]1[C@H](O)[C@@H](CO)O[C@H]12", "note": "[Cyclocytidine HCl] (88.8077 µM)", "fraction of cells in G1 phase": 0.484}
{"smiles": "COc1cc(CNC(=O)CCCC/C=C/C(C)C)ccc1O", "note": "[Capsaicin] (65.4834 µM)", "fraction of cells in G1 phase": 0.556}
{"smiles": "NC(=O)OCC(COC(N)=O)c1ccccc1", "note": "[Felbamate] (83.9631 µM)", "fraction of cells in G1 phase": 0.505}
{"smiles": "CC[C@H]1OC(=O)[C@H](C)[C@@H](O[C@H]2C[C@@](C)(OC)[C@@H](O)[C@H](C)O2)[C@H](C)[C@@H](O[C@@H]2O[C@H](C)C[C@H](N(C)C)[C@H]2O)[C@](C)(O)C[C@@H](C)/C(=N\\OCOCCOC)[C@H](C)[C@@H](O)[C@]1(C)O", "note": "[Roxithromycin] (23.8929 µM)", "fraction of cells in G1 phase": 0.472}
{"smiles": "CCn1cc(C(=O)O)c(=O)c2cc(F)c(N3CCNCC3)cc21", "note": "[Norfloxacin] (62.6295 µM)", "fraction of cells in G1 phase": 0.455}
{"smiles": "CC(C)NNC(=O)c1ccncc1", "note": "[Iproniazid] (111.593 µM)", "fraction of cells in G1 phase": 0.47}
{"smiles": "COc1ccccc1Oc1c(NS(=O)(=O)c2ccc(C(C)(C)C)cc2)nc(-c2ncccn2)nc1OCCO", "note": "[Bosentan] (36.2564 µM)", "fraction of cells in G1 phase": 0.497}
{"smiles": "Cc1cccc(Nc2ccccc2C(=O)O)c1C", "note": "[Mefenamic acid] (82.887 µM)", "fraction of cells in G1 phase": 0.464}
